Screening results (PubChem)
Ba/F3 V617F tox – lowers viability of Ba/F3 cells expressing EpoR and JAK2V617F; ATP luminescence; inhibition, % at 5.6 µM; hit rate 1.1% among 220,000;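 active = inhibition above the campaign mean plus 3 SD over all tested compounds, cut at about 24% in these data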;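 note: cytokine-independent growth of Ba/F3 cells driven by EpoR plus mutant JAK2; 0% = DMSO-treated cells and 100% = JAK inhibitor I control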
KLF5 inh – suppresses KLF5 promoter-driven expression | DLD-1 KLF5 promoter-luciferase reporter, luminescence | inhibition, % at 5 µM | hit rate 0.23% among 290,000;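 active = inhibition above a per-plate limit of that plate's mean compound inhibition plus 3 SD, cut at about 60% in these data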;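 note: 0% = DMSO wells and 100% = LY294002 at 200 µM; higher means less KLF5 promoter-driven luciferase light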
APP 5UTR inh – APP translation inhibition | SH-SY5Y APP 5'UTR-luciferase reporter, luminescence | inhibition, % at 2 µM | hit rate 0.82% among 190,000;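 active = inhibition above a set limit, derived from the sample mean plus 3 SD, cut at about 45% in these data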
BaF3 tox – counter-screen for JAK2V617F inhibitors: parental Ba/F3 viability inhibitors | CellTiter-Glo ATP luminescence | inhibition, % at 5.6 µM | hit rate 1.1% among 220,000 | AID 1486;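 active = inhibition above a per-campaign cutoff, the mean inhibition of all tested compounds plus 3 SD, cut at about 27% in these data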;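 note: 0% = DMSO wells and 100% = JAK Inhibitor I control wells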
aSyn UTR inh – MLPCN primary screen, SNCA 5' untranslated region. alpha-synuclein 5'UTR reporter, inhibitor activity. inhibition, % (tested at 7.5 µM). hit rate 0.82% among 300,000; in the data active = inhibition above about 60%;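 note: H4 neuroglioblastoma cells stably carrying SNCA 5'UTR luciferase fusion; 0% = DMSO wells and 100% = positive control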
IEC-6 cytotox – IEC-6 cytotoxicity, counter-screen for KLF5 inhibitors | hit rate 0.78% among 290,000 | inhibition, % at 5 µM | luminescence viability; in the data active = inhibition above about 22%;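 note: 0% = plate median of test compound wells and 100% = cytotoxic reference compound wells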
The depositor's hits bear a star; / = no result given. This is a sample that favours compounds with a hit; in the whole collection about 2.2% have one here.

SMILES	Ba/F3 V617F tox	KLF5 inh	APP 5UTR inh	BaF3 tox	aSyn UTR inh	IEC-6 cytotox
CCCC(=O)OCCNc1cc(Sc2nc3ccccc3[nH]2)c2nonc2c1[N+](=O)[O-]	-2	23	74*	-1	-2	7
C1=C2C[N+]3(CCCC3)CC2Cc2ccc3ccccc3c21 (configuration not stated)	64*	-6	12	55*	-1	2
CCN(C(=O)C1CCCN(c2nc(-c3ccc(OC)cc3)no2)C1)c1ccccc1F (configuration not stated)	/	-11	/	/	18	0
CCCCOc1ccc(/C=C(\C#N)C(=O)NC2CC2)cc1	/	/	/	/	-34	/
O=C1c2cccc3c(N4CCCCC4)ccc(c23)C(=O)N1c1ccc(Cl)cn1	0	3	-18	9	/	0
CCC(C)NC(=O)C1CCN(S(=O)(=O)c2cc([N+](=O)[O-])ccc2Cl)CC1 (configuration not stated)	-1	10	/	1	-23	-2
Fc1ccccc1/C=N/NC(=S)Nc1ccc(Cl)cc1Cl	4	6	94*	10	47	3
Cc1cc(NC(=S)N(CCCN2CCOCC2)Cc2ccco2)ccc1Cl	19	15	6	14	-7	-3
O=C(N/N=C/C=C/c1ccccc1)c1n[nH]c2c1CCC2	10	-7	60*	7	70*	11
COc1ccc(CCNC(=O)c2ccc(CNS(=O)(=O)c3cccc(Cl)c3)cc2)cc1OC	3	-28	-5	5	18	2
Cc1cccc(-c2nnc(SCC#N)n2C)c1	0	-43	-24	-1	-24	3
C#CC[N+](C)(C)CCCCCCCCCCCC	80*	24	-1	76*	77*	9
COP(=O)(OC)c1nc(-c2cccc3ccccc23)oc1N1CCOCC1	-1	-23	-28	28*	15	5
CN(C)/C=N/C1=C(C#N)C(c2cccs2)c2ccc3ccccc3c2O1 (configuration not stated)	3	-42	92*	12	/	5
Cc1nn(C)c(C(=O)Nc2ccc(Cn3cccn3)cc2)c1[N+](=O)[O-]	-1	-46	4	6	-2	-4
COc1cc(OC)cc(C(=O)N2CCN(C(=O)c3ccc(OC)c(OC)c3)CC2)c1	0	4	-3	3	39	-1
CC(=O)c1ccc(OC(C)C)c(CC(C(N)=O)C(N)=O)c1	1	-45	46*	5	-4	-3
O=C(N/N=C/c1cn(Cc2ccccc2)c2ccccc12)c1cc(O)cc(O)c1	/	-18	/	/	62*	-4
C/C(N)=C(/C#N)C(=O)COC(=O)C(c1ccccc1)c1ccccc1	6	-29	-2	10	13	2
CCN(c1ccccc1)S(=O)(=O)c1ccc(C(=O)NCCCn2ccnc2)cc1	-3	-12	12	1	-33	5
COc1ccc2c(c1)O[C@@H](c1cccc(C(F)(F)F)c1)[C@H](O)C2=O	2	-14	-2	5	62*	8
COc1cccc(NC(=O)C2CCCN(S(=O)(=O)c3cccc4cccnc34)C2)c1 (configuration not stated)	0	-13	-20	3	14	-8
CCCCN(Cc1ccccc1)C(=O)C1CCCN(S(=O)(=O)c2cnc[nH]2)C1 (configuration not stated)	-3	-28	48*	0	-6	-3
CC1C(=O)C(C)C(c2ccc(Cl)cc2)NC1c1ccc(Cl)cc1 (configuration not stated)	/	/	/	/	68*	/
CCOC(=O)N1CCN(C(=O)CSc2ccc3nnc(-c4ccccn4)n3n2)CC1	2	-4	-8	10	11	3
SMILES	Ba/F3 V617F tox	KLF5 inh	APP 5UTR inh	BaF3 tox	aSyn UTR inh	IEC-6 cytotox
CC1(C)NC(=O)N(CCCCOc2ccc(Cl)cc2C=O)C1=O	71*	-1	10	76*	-8	10
CCCOc1ccc(-c2csc3nc[nH]c(=O)c23)cc1	/	-109	/	/	-159	0
CCC1CCCCN1C(=O)CSc1nnc(-c2cccs2)o1 (configuration not stated)	1	-150	-101	6	-74	-8
COC(=O)c1ccc(C23CC4(C2)[C@H](CN(Cc2ccc(C(F)(F)F)cc2)[C@@H]4c2ccccc2)C3c2ccc(C(F)(F)F)cc2)cc1 (some centres not stated)	/	/	/	/	18	/
CCN1C(=O)C(=Cc2cccc(OC)c2Oc2ccc([N+](=O)[O-])cc2[N+](=O)[O-])SC1=S	/	10	/	/	80*	7
Cc1[nH]c2ccccc2c1/C=N/n1cnnc1	-1	-5	-5	4	9	4
O=C(Nc1ccccc1O)c1cc(S(=O)(=O)N2CCOCC2)c(Cl)cc1Cl	3	0	-5	5	/	-2
O=C(O)CN=C1NC2(CCCCC2)Cc2ccccc21	-2	-8	7	0	-8	7
Cc1cc(C)cc(NC(=S)NCCN(C2CCCCC2)C2CCCC2)c1	7	-6	-26	72*	-10	10
COc1ccc(C(=O)C(CN2CCOCC2)c2ccccc2)cc1 (configuration not stated)	90*	-3	90*	42*	-80	8
O=C(CCCN1C(=O)/C(=C/c2ccccc2Cl)SC1=S)NNC(=O)c1ccc(Cl)cc1Cl	5	15	/	0	71*	-1
CCOC(=O)c1cnc2sc3c(n2c1=O)CCCC3	72*	6	-25	64*	/	12
O=[N+]([O-])c1cccc(-c2c[n+]3c(n2-c2ccccc2)SCC3)c1	35*	-18	13	65*	/	0
O=C(NCC(c1ccco1)N1CCN(c2ccccc2)CC1)c1cccs1 (configuration not stated)	/	/	/	/	-4	/
CC(=O)OCCCNc1cc(Sc2ccc(Cl)cc2)c2nonc2c1[N+](=O)[O-]	-2	9	51*	2	8	-15
CCOc1ccc(S(=O)(=O)NCCC(=O)NC2CCN(Cc3ccccc3)CC2)cc1	/	/	/	/	21	/
CCOC(=O)N1CCN(Cc2ccccc2Cl)CC1	1	-8	-15	1	/	2
Cc1ccc(C(=O)N/N=C/c2cn(Cc3ccccc3)c3ccccc23)cn1	-2	-37	/	2	64*	2
CCCCNc1oc(-c2ccc(OC)cc2)nc1S(=O)(=O)c1ccccc1	2	-37	-6	3	8	4
CCN(CC)Cc1cc(CC(C(N)=O)C(N)=O)ccc1OC	-2	-25	-4	0	15	1
CC(C)OCCCNc1nc2c(-c3ccccc3)nnn2c2ccccc12	-5	13	-12	1	24	3
Cc1cccc2sc(NNC(=O)c3ccc(S(=O)(=O)N4CCCC(C)C4)cc3)nc12 (configuration not stated)	-2	19	35	8	78*	0
CN1CCN(c2ccc(S(=O)(=O)N3CCCCC3)cc2NC(=O)Cc2ccc(Cl)cc2)CC1	52*	-23	-19	38*	23	3
O=c1[nH]c2ccccc2nc1-c1ccccc1	5	-48	/	2	-73	11
